Out of some 47,000 compounds screened, about 2,500 (5.3%) were called active. Rule as the data show it: active = inhibition above about 30%; inactive = the rest. This excerpt belongs to a sample that is enriched for actives.

We go through 88 compounds from PubChem BioAssay AID1645860 (Buhrlage Lab, Dana-Farber Cancer Institute and Novartis …, 2021).

In this experiment the target is Ubiquitin carboxyl-terminal hydrolase 30 (Homo sapiens) (UniProt Q70CQ3). As to the kind of experiment: blocks human USP30 ubiquitin-rhodamine cleavage (AID 1645860). The settings on record: purified USP30, Ub-rhodamine cleavage fluorescence; at 25 µM; active compounds read high.
Sequence of Ubiquitin carboxyl-terminal hydrolase 30 (Homo sapiens) (Q70CQ3 whole entry, looked up): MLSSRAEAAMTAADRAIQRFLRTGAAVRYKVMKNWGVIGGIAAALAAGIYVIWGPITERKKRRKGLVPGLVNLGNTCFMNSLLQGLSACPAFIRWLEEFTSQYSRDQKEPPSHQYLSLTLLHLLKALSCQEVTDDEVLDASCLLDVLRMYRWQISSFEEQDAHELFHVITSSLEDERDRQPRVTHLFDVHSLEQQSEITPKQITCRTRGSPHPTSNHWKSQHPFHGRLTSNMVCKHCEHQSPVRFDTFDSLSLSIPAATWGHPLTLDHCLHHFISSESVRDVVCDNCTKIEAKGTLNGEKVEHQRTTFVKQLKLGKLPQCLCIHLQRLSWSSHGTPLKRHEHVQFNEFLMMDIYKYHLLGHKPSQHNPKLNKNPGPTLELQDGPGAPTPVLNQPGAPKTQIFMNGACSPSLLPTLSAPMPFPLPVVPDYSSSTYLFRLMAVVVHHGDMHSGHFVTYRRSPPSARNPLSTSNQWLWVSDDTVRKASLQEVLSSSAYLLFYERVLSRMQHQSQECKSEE
For `CSc1nc2c(c(Nc3ccc(C(C)=O)cc3)n1)CCC2`, the inhibition – broadly, the change of the read-out against control, counted positive when it falls – is 80.5% (active).
As for `c1ccc(-c2csc3ncnc(NC4CCCc5ccccc54)c23)cc1` (stereo not drawn), the inhibition was -52.1% (inactive).
The value for `CC(C)(C)c1ccc(-c2nnc3n2-c2ccccc2SC3)cc1` was 56.7% (active); that for `CSc1cccc(NC(=O)CCc2ccc3nc[nH]c3c2)c1` was -0.451% (inactive); that for `COc1ccc(C)cc1NC(=O)COC(=O)C1(c2ccccc2F)CCCC1` was 22.5% (inactive).
The value for `Cn1ncc2c1CCCN(C(=O)Cc1ccccc1F)C2` was 10.7% (inactive).
On to `CN1CCOc2cc(S(=O)(=O)N(C)Cc3ccccc3)ccc21`, for which the inhibition was 29.5% (inactive).
The figure for `CCC(Oc1ccccc1)C(=O)NCc1ccc2c(c1)OCO2` (stereo not drawn) is 21.1% (inactive); for `COc1cccc(NC(=O)Nc2nccn(-c3ccccc3)c2=O)c1` it is 39.1% (active); for `O=C(CN(c1ccc(Cl)cc1Cl)S(=O)(=O)c1ccccc1)NCc1ccncc1` it is 2.13% (inactive).
For the compound `COc1ccc2c(Sc3ccccc3)c(C(=O)NCc3ccc4c(c3)OCO4)[nH]c2c1`, the inhibition is 7.37% (inactive).
The figure for `O=C(C1CCCCC1)N1CCC(c2nc3c(nnn3Cc3cccc(F)c3)c(=O)[nH]2)CC1` is 19.3% (inactive).
Take `Cc1nnc(OCC(=O)Nc2ccc(OC(F)(F)F)cc2)c2ccccc12`: the inhibition is 64.8% (active).
The figure for `O=C(Nc1ccc2sc(NC(=O)C3CCCCC3)nc2c1)NC1CCCC1` is 0.0388% (inactive); for `COc1cc(Cn2cnc3c([nH]c4ccc(Br)cc43)c2=O)cc(OC)c1` it is 57.3% (active); for `COc1cn(CC(=O)Nc2cccc(C)c2)c(CSc2ccc(C)cc2)cc1=O` it is -0.0406% (inactive).
The figure for `CSCc1cc(N2CCOCC2)nc(-c2ccccn2)n1` is 23.5% (inactive); for `O=c1c(S(=O)(=O)c2cc(F)cc(F)c2)c[nH]c2ccc(F)cc12` it is -13.9% (inactive); for `O=C(Nc1ccc(Cl)cc1F)c1cc(-c2ccccn2)n[nH]1` it is 12.6% (inactive).
The figure for `COc1ccc(-n2c(SCC(=O)OC(C)C)nnc2-c2ccccn2)cc1` is 16.8% (inactive); for `Cc1ccc(NC(=O)Cn2c(N3CCCC3)nc(C)cc2=O)cc1` it is 18.2% (inactive); for `CCN1C(=O)c2c(C(=O)NC3CC3)ncn2CC1(C)C(=O)NC1CCCC1` (stereo not drawn) it is 9.61% (inactive).
Regarding `COc1ccc2[nH]c3c(c2c1)CCN1C(=O)N([C@@H](C)C(=O)NCC(=O)O)C(=O)[C@]31C`, the inhibition is -8.05% (inactive).
The value for `COc1ccccc1OCCC(=O)Nc1cccc(S(=O)(=O)N(C)C)c1` was 11.1% (inactive).
The value for `CC(C)N(C(=O)CSc1nc2ccc([N+](=O)[O-])cc2s1)C(C)C` was -147% (inactive); that for `COc1cccc(NC(=O)N2CC[C@H]3N(C)CC[C@@]3(C(=O)N3CCCC3)CC2)c1` was -23.3% (inactive); that for `COCCn1c(=O)[nH]c2cc(C(=O)NCCNc3ccc([N+](=O)[O-])cc3C#N)ccc2c1=O` was -7.15% (inactive).
The figure for `O=c1[nH]c2c(-c3ccccn3)nsc2c(=O)n1Cc1cccnc1` is 2.65% (inactive); for `CC(O)CNc1ncnc2c1oc1nc(C(C)C)c3c(c12)CCC3` (stereo not drawn) it is 38.1% (active).
Take `O=C(c1ccccc1)c1ccc(NC2CCCc3ccccc32)c([N+](=O)[O-])c1` (stereo not drawn): the inhibition was -121% (inactive).
The value for `CC1(C)OC(=O)[C@@]2(C)N[C@]1(C)C[C@@H]2C(=O)Nc1ccc(O)cc1` was -11.1% (inactive); that for `Cc1cc(F)ccc1NC(=O)Cc1n[nH]c(Cc2ccccc2)n1` was -13.4% (inactive).
The figure for `O=C(CN(Cc1ccccc1Cl)S(=O)(=O)c1ccccc1F)NC(c1ccccc1)c1ccccc1` is 33.4% (active).
For the compound `COc1cccc(NS(=O)(=O)c2ccc(-c3coc(C)n3)cc2)c1`, the inhibition is -18.4% (inactive).
On to `Cc1cc(Nc2ncc(C)s2)cc(C2CCCN2c2ncccn2)n1` (stereo not drawn), for which the inhibition was -49.2% (inactive).
Take `CCN(C(=O)c1nc(-c2cccc(F)c2)n2c1CCCCC2)c1ccccc1`: the inhibition is -10.9% (inactive).
As for `CCC(=O)Nc1ccc2c(c1)nc(CCN1CCN(c3ccccn3)CC1)n2C`, the inhibition is -16.8% (inactive).
As to `CC(C)C(=O)N1CCN(C(=O)Cc2ccccc2)CC2(CC(=O)N(C)C2)C1` (stereo not drawn), the inhibition is 17% (inactive).
The value for `O=C(Nc1cc(=O)[nH]c2nc(CCc3ccccc3)nn12)c1ccc(F)cc1` was -74.9% (inactive); that for `Cc1cccc(NC(=O)Cn2c(C)ccc(NC(=O)Nc3cccc(C)c3)c2=O)c1` was 34.8% (active).
The figure for `Cc1cc2oc(=O)cc(CN3CCN(Cc4ccccc4)CC3)c2cc1C` is 3.27% (inactive); for `CN(C)c1ccc(CNC(=O)c2cc(CN3CCOCC3)on2)cc1` it is 22% (inactive).
For `O=C(NCc1ccc2c(c1)OCO2)C1=CCN(Cc2ccccc2)CC1`, the inhibition is -38.4% (inactive).
The figure for `O=C(Nc1cc(-c2ccccc2)nn1C1CCS(=O)(=O)C1)c1ccccc1F` (stereo not drawn) is -4.62% (inactive).
The value for `COc1cccc(-c2nnc(-c3ccc(-n4ccnc4)nc3)o2)c1` was -12.7% (inactive).
The value for `Cc1cc(C)n(-c2ccc(C(=O)Nc3ccccc3C(C)C)nn2)n1` was 34.9% (active); that for `CC(=O)Nc1ccc(S(=O)(=O)NCc2ccc(C(=O)NCc3ccc(C)cc3)cc2)cc1` was -1.25% (inactive); that for `COc1ccc2ncc(S(=O)(=O)c3ccccc3)c(N3CCOCC3)c2c1` was -25.7% (inactive).
On to `COc1ccc(NS(=O)(=O)c2cc(NC(=O)CC(=O)c3ccc([N+](=O)[O-])cc3)ccc2C)cc1`, for which the inhibition is 29.7% (inactive).
With `Cc1cccnc1NC(=O)C1c2ccccc2C(=O)N(C)C1c1cccs1` (stereo not drawn), the inhibition is 7.71% (inactive).
Regarding `O=C1C(O)=C(c2ccc(O)c(O)c2)C(=O)C(O)=C1c1ccccc1`, the inhibition is 50.5% (active).
The value for `Cc1cnc(C(=O)N2CCC3(CC2)CC(OCC2CC2)CO3)cn1` (stereo not drawn) was -3.6% (inactive); that for `Cc1sc(NC(=O)c2ccc(S(=O)(=O)N(C)CC3CCCO3)cc2)c(C(N)=O)c1C` (stereo not drawn) was -70.8% (inactive).
In the case of `O=S(=O)(c1ccccc1)N1CCC(n2cnnc2-c2ccccc2)CC1`, the inhibition is -0.303% (inactive).
The value for `CCOc1ccc(Nc2nc(O)c(CC(=O)Nc3cccc(C)c3)s2)cc1` was 33.8% (active); that for `c1ccc(Cn2nnc3c(N4CCCCC4)ncnc32)cc1` was 3.44% (inactive); that for `CSCc1c(C)noc1-c1cc(C)on1` was 8.31% (inactive).
Take `Clc1ccc(C2NC3=NCN(Cc4ccco4)CN3c3nc4ccccc4n32)cc1` (stereo not drawn): the inhibition is 36.4% (active).
Take `O=C(c1cnc2sc3c(n2c1=O)CCC3)N1CCCCC1`: the inhibition was -37.1% (inactive).
The figure for `COc1ccc(C2=Nc3ncnn3C2=NCc2ccc(F)cc2)cc1OC` is 0.0164% (inactive); for `Cc1ccc(Cn2c(C(=O)O)c(CNC(C)CCc3ccccc3)c3ccccc32)cc1` (stereo not drawn) it is 35.8% (active).
The figure for `CC(=O)CCC(=O)Nc1ccc(-c2nnc3n2CCCCC3)cc1` is -1.55% (inactive); for `Cc1nc(-c2ccc(C)c(S(=O)(=O)NC3CCCC3)c2)cs1` it is -1.27% (inactive).
As to `O=C(NCC(=O)N1CCCc2ccccc21)c1cccc2[nH]ccc12`, the inhibition was 5.02% (inactive).
As to `C=C(NC(=O)C(=C)NC(=O)c1csc(C2=N[C@@H]3c4csc(n4)[C@H]4NC(=O)c5csc(n5)[C@H]([C@](C)(O)[C@@H](C)O)NC(=O)C5CSC(=N5)/C(=C/C)NC(=O)C([C@@H](C)O)NC(=O)c5csc(n5)[C@]3(CC2)NC(=O)[C@H](C)NC(=O)C(=C)NC(=O)[C@H](C)NC(=O)C([C@@H](C)CC)NC2C=Cc3c(C(C)O)cc(nc3[C@H]2O)C(=O)OC4C)n1)C(N)=O` (stereo partly drawn), the inhibition is -88.3% (inactive).
The figure for `Cc1noc(C)c1CC(=O)N1CCN(S(=O)(=O)c2ccc(C3CCCCC3)cc2)CC1` is 29.4% (inactive); for `Cc1ccc(CNC(=O)c2nc(-c3cn(-c4ccc(Br)cc4)nc3C)no2)o1` it is 30.2% (active); for `CC(CCc1ccccc1)NC(=O)c1cc2cc(Oc3ccccc3)ccc2[nH]1` (stereo not drawn) it is 8.29% (inactive).
For `Cc1cc(C)nc(N(C(=O)C2CC2)c2ccc(OC(F)(F)F)cc2)n1`, the inhibition was -22.9% (inactive).
The figure for `CCn1c2ccccc2n2c(S(=O)(=O)Cc3ccccc3)nnc12` is 5.02% (inactive); for `Oc1cccc2nc3c(O)cccc3nc12` it is 55.9% (active); for `COc1cccc(-c2cc3c(=O)n(Cc4nc(-c5ccccc5C)no4)ccn3n2)c1` it is -2.78% (inactive).
The value for `Cc1ccc(Nc2nc(NCC(=O)Nc3cc(C)ccc3C)nc(Nc3ccc(C)cc3)n2)cc1` was -44% (inactive); that for `Cn1nc(C(=O)Nc2ccc(F)cc2)c(=O)c2ccccc21` was -0.148% (inactive); that for `COc1ccc(CCNC(=O)CSc2cn(CCNC(=O)c3ccccc3C)c3ccccc23)cc1OC` was 36.5% (active).
Regarding `COc1ccc(OCC(=O)Nc2noc(-c3ccccc3)n2)cc1`, the inhibition is 24.4% (inactive).
The value for `CNc1cc(C2CCCN2C(=O)c2cc3c([nH]c2=O)CCC3)ccn1` (stereo not drawn) was -20.8% (inactive); that for `O=c1ccc(-c2nc(-c3cnccn3)no2)cn1Cc1ccccc1C(F)(F)F` was 41.2% (active).
Regarding `CNC(=O)NC1CCN(c2nc3cccnc3n(Cc3ccc(C)cc3)c2=O)CC1`, the inhibition is -0.331% (inactive).
With `Cc1ccccc1CNC(=O)N1CCC2(CC1)NC(=O)[C@H]1CN(c3ncccn3)C[C@H]12`, the inhibition was 25.7% (inactive).
The figure for `Cc1nn(-c2ccccc2)c(C)c1S(=O)(=O)N1CCN(c2ccccn2)CC1` is -17.2% (inactive).
The figure for `O=C1CN(C(=O)c2cccc3ccccc23)C(c2ccc(F)cc2)c2cc(Br)ccc2N1` (stereo not drawn) is 16% (inactive); for `CCOc1nc(-c2ccc(Cl)cc2Cl)nc2ccccc12` it is 13.4% (inactive); for `Cc1ccc(-c2cc(C(F)F)n3ncc(C(=O)NCC(C)C)c3n2)cc1` it is 38.7% (active).
Consider `CC(C)[C@H](NC(=O)N1CCn2c1nc1ccccc12)C(=O)NC1CC1`, for which the inhibition is 16% (inactive).
Turning to `COc1cc(O)ccc1CN1CCCC12Cc1ccccc1CNC2=O` (stereo not drawn), the inhibition was -28% (inactive).
The figure for `CCn1nnc2c1C(COC)CN(C(=O)CC1=CCCCC1)C2` (stereo not drawn) is -64.1% (inactive); for `O=C(c1cc2occc2c(Nc2ccc(F)cc2)n1)N1CCN(C(=O)c2ccco2)CC1` it is 32.6% (active).
